Screening results deposited in PubChem by SRMLSC.
A selection: hits, their analogues and other compounds. The true share with any hit is near 6.5%.
NADH coupling: inhibitors of enzymes used to reach an NAD/NADH endpoint | coupled PK/LDH NADH assays, four targets | IC50, µM (highest dose often 10 µM), inactives show at the highest dose inhibition | 0.02% of 65,000 active | AID 774;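 active means single-dose screening hits from any of four coupled enzyme assays that gave an IC50 when retested across doses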;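 further: the DPM-DC format reads NADH fluorescence rather than 340 nm absorbance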
Fluor 339 460: intrinsic fluorescence of library compounds, ex339/em460 – biochemical, MLSMR library, data from DPM-DC assay, artefact control, profiling panel. 5.5% of 65,000 active. compound autofluorescence, ex339/em460 nm, NADH buffer; stronger effect = higher value; 1 = no-compound wells, NADH background. fluorescence fold increase at 10 µM;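 active means at 10 µM, mean starting fluorescence two-fold or more over control wells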;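 further: signal is the first read of a kinetic run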
Abs 340nm: absorbance at 340 nm; compound absorbance at 340 nm, fold over control; fold change at 10 µM; 65,000 tested, under 10 active;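 active means at 10 µM dose, initial 340 nm absorbance at least 2 fold that of control wells; inactive means change under 2 fold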;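 further: initial absorbance extrapolated from kinetic A340 decline of NADH oxidation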
Spn DPM-DC inh: S. pneumoniae DPM-DC inhibition; purified DPM-DC, PK/LDH coupled NADH fluorescence; calls only at 10 µM; 0.49% of 65,000 active;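 active means the 320 compounds with the highest percent inhibition in the single-dose primary screen, excluding strongly autofluorescent ones, cut at about 32% in these data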;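 further: kinetic rate of NADH fluorescence loss reporting ADP formed by the decarboxylase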
MK inhibit: S. pneumoniae mevalonate kinase inhibition; purified MK, PK/LDH-coupled NADH absorbance 340 nm; inhibition, % at 10 µM; 0.48% of 65,000 active;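 active means ranked among the strongest by inhibition in the single 10 µM screen, a fixed top-ranked set picked for dose follow-up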
PMK inhibit: blocks S. pneumoniae phosphomevalonate kinase; purified PMK, PK/LDH-coupled NADH absorbance 340 nm; inhibition, % at 10 µM; 0.49% of 65,000 active;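 active means top-ranked compounds by inhibition in the single 10 µM screen, taking a fixed number of the strongest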;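 further: 0% = full reaction with DMSO carrier and 100% = background rate without enzyme reaction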
* marks the source's active call; other numbers are inactive results; i = inactive; / = no result given; + = active, no number.

SMILES	NADH coupling	Fluor 339 460	Abs 340nm	Spn DPM-DC inh	MK inhibit	PMK inhibit
C=CCn1c(SCc2nc(N)nc(N3CCCCC3)n2)nnc1-c1ccco1	7%	1.1	1	i	6	14
Cc1csc(NC(=O)C2CCCO2)n1 (stereo not given)	2%	0.97	0.98	i	0	12
COc1ccc(OCC(=O)N2CCN(C(=O)COc3ccc(Br)cc3)CC2)cc1	4%	0.98	0.96	i	0	16
COc1cc(-c2nnc(-c3ccc(S(=O)(=O)c4ccccc4)cc3)o2)cc(OC)c1OC	11%	3.7*	1	/	8	13
CN(C)c1ccc2c(O)cc(=O)n(C)c2c1	3%	2.3*	1.1	/	6	0
O=C(O)c1cc(Cl)c2ccccc2c1O	8%	3.8*	1.1	/	12	4
NC(=O)C1CCN(c2nc(-c3ccccc3)nc3c2oc2ccccc23)CC1	2%	2.1*	1	i	5	1
CC1CCC2(CC1)NC(=O)c1ccccc1O2 (stereo not given)	13%	1.1	0.99	i	10	23
CCOC(=O)CSc1nc(C)c2cc(OC)ccc2n1	0%	3.7*	1.1	/	0	0
Cc1c(C#N)sc2nc(-c3ccccc3)nc(N3CCCC3)c12	2%	2.5*	1.1	/	3	0
O=C(Nn1cnnc1)c1cc2cc(Br)ccc2oc1=O	9%	1.2	1.1	i	9	9
O=C(Cn1c(=O)c2c(ncn2Cc2ccccc2)n(Cc2ccccc2)c1=O)N1CCCC1	5%	1.1	1	i	0	14
CN(CC(=O)NCc1ccc2c(c1)OCO2)S(=O)(=O)c1ccc(Br)s1	5%	1.1	1	i	0	14
COc1ccccc1-c1cc(C2CC2)nc(N)c1C#N	7%	2.1*	1.1	/	6	7
Cn1cc(-c2nc3ccccc3[nH]2)c2ccccc21	1%	2.1*	1	/	3	0
Cc1cccc(NC(=O)Cn2cnc3ccc(S(=O)(=O)N4CCC(C)CC4)cc3c2=O)n1	4%	1.1	0.94	i	/	8
CCOc1cc(S(=O)(=O)n2nc(C)cc2C)ccc1F	0%	1.1	1.1	i	0	0
COc1ccc2nc3oc(C(=O)N4CCCCC4)cc3cc2c1	16%	3.4*	1	/	0	9
COc1ccc(Oc2coc3cc(OC(=O)N4CCOCC4)ccc3c2=O)cc1	3%	1.1	1.1	i	5	5
COc1cc(OC)c(-c2nn3c(-c4ccncc4)nnc3s2)cc1OC	3%	1.1	1.1	i	2	6
CCN(CC)c1ccc(-n2cc3c(=O)n(C)c(=O)n(C)c3c2)cc1	7%	3.7*	1.1	/	0	13
CCOC(=O)N1CCC(NC(=O)Cn2ncn3c(cc4sc(CC)cc43)c2=O)CC1	6%	1.1	0.99	i	4	14
Cc1nc(Cc2nnc(SCc3nc(N)nc(Nc4ccccc4C)n3)o2)cs1	3%	1.1	0.99	i	1	3
CCn1c(=N)n(CC(=O)C23CC4CC(CC(C4)C2)C3)c2ccccc21	3%	0.97	0.98	i	10	17
Cc1ccc(C2NC(=O)c3c(sc4c3CCN(C)C4)N2)s1 (stereo not given)	16%	2.3*	1	i	13	14
SMILES	NADH coupling	Fluor 339 460	Abs 340nm	Spn DPM-DC inh	MK inhibit	PMK inhibit
O=C1NC(c2ccncc2)Nc2ccccc21 (stereo not given)	7%	2.5*	1	i	4	4
CC(C)CC1(C)NC(=O)N(CCN2C(=O)c3ccccc3C2=O)C1=O (stereo not given)	7%	0.96	1	i	3	14
O=C(CCN1C(=O)c2ccccc2C1=O)N1CCC(c2ccccc2)C1 (stereo not given)	6%	1.1	1	i	7	7
CCC(=O)N(Cc1cc2cc(OC)ccc2[nH]c1=O)c1cccc(C)c1	11%	3*	1	i	5	10
CCN1CCN(C(=O)c2cc3cc4cc(OC)ccc4nc3s2)CC1	8%	2.8*	1	i	0	20
C=CCNS(=O)(=O)c1ccc(OCC(=O)OCC)cc1	4%	1.1	1	i	6	1
CCn1nnc(NC(=O)c2cccc(-c3cc4ccccc4oc3=O)c2)n1	38%	3.9*	1.2	/	67*	9
CCc1cc(=O)oc2cc(C)c(CN3CCCC3)c(O)c12	1%	1.1	1	i	0	4
CCOc1ccccc1NC(=O)Cn1cnc2c(cnn2-c2ccc(C)c(C)c2)c1=O	6%	1.6	0.96	i	4	13
O=C(O)c1ccc(COc2ccc3c4c(c(=O)oc3c2)CCC4)o1	12%	3.5*	1.1	/	11	13
CCN(CC)CCCNC(=O)c1ccccc1C	4%	1.2	1.1	i	7	6
CN(C)c1ccc(NC(=O)c2cc3c(=O)n4ccccc4nc3n2C)cc1	6%	1.7	1	i	8	7
O=C(CN1CCCC1)N1CCCc2c1c(=O)oc1ccc(OCc3ccccc3)cc21	12%	3*	1.1	+	0	4
COc1ccccc1C1/C(=C(/O)c2ccccc2)C(=O)C(=O)N1CC(C)O (stereo not given)	7%	1.1	1.1	i	11	7
Cc1occc1-c1nnc(SCC(=O)N2CCOCC2)n1Cc1ccco1	4%	1	0.96	i	9	27*
CCCc1cc(=O)oc2c(CN3CCCC3)c(O)c(Cl)cc12	3%	2.4*	1.1	/	0	6
O=C(Nc1scc(-c2ccc(F)cc2)c1C(=O)O)c1ccco1	3%	1.1	1.2	i	8	0
CC(=O)c1cccc(NC(=O)N2CCC(c3nnc(SCC(N)=O)n3C)CC2)c1	6%	1.1	0.99	i	0	17
N#Cc1c(N)oc(-c2ccccc2)c1-c1ccccc1	4%	1.3	1.1	i	13	0
N#Cc1ccccc1OCC(=O)Nc1c(C(=O)C2CC2)oc2ccccc12	10%	2.6*	1	i	0	17
O=C(c1cc2c(ccc3ccccc32)oc1=O)N1CCN(CCO)CC1	4%	2.1*	1.1	/	2	5
O=C(Nc1nnc(-c2ccc3c(c2)OCCO3)o1)c1ccc(Cc2ccccc2)cc1	5%	2.1*	1.1	/	0	9
C=CCn1c(-c2cccs2)nc2ccccc21	8%	3.1*	1	/	10	6
CCS(=O)(=O)NCCc1csc(C)n1	28%	1.1	1	i	77*	8
